This is a sample that favours compounds with a hit; in the whole collection about 10% have one here.
L3MBTL1 block – L3MBTL1 (human) inhibition; Potency, µM (doses to about 57.1 µM), inactives show at the top dose activity, negative = inhibition, usual class: inhibitors; AID 485360; AlphaScreen L3MBTL1–H3K9me1 peptide binding; Q9Y468; actives 0.66% (n = 230,000); further: on the % scale 0 is the no-effect control and ±100 the full control effect; nearly all actives have a fitted effect of over 60% in size
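First, the protein-peptide complex forms for 30 min at room temperature (L3MBTL1 50 nM, biotinylated H3K9me1 peptide 75 nM). Next, compounds are pin-transferred and incubated 30 min. Finally, AlphaScreen beads are added and read after 30 min.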
HP1b chromo inh – HP1-beta chromodomain-methylated histone interaction inhibition | Potency, µM (top dose mostly 114 µM), for inactives: at the highest dose activity change, negative = inhibition, hits mostly inhibitors | actives 0.56% (n = 390,000) | AlphaScreen HP1-beta / biotin-H3K9me3 peptide binding; further: nearly all actives have a fitted effect of over 70% in size
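AlphaScreen: HP1-beta (50 nM) preformed 30 min with biotin-H3(1-18)K9me3 peptide (50 nM) in PBS pH 7.4, 0.01% Tween-20. Compound added for 30 min at RT, then streptavidin donor/nickel chelate acceptor beads (10 ug/mL) for 30 min.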
JMJD2A Tudor – JMJD2A Tudor domain (human) inhibition. actives 4.4% (n = 390,000). AlphaScreen JMJD2A-Tudor / H3K4me3 peptide binding. Potency, µM (doses to about 114 µM), without a hit: at the highest dose activity change, negative = inhibition, most hits filed as inhibitors. AID 504339; further: on the % scale 0 is the no-effect control and ±100 the full control effect; nearly all actives have a fitted effect of over 50% in size
GLS inhibitor – glutaminase GLS (human) inhibition | O94925 | GLS enzymatic activity, qHTS titration | Potency, µM (series often up to 45.5 µM), for the others: at the top dose activity change, negative = inhibition, most hits filed as inhibitors | actives 0.21% (n = 410,000) | AID 624170; further: on the % scale 0 is the no-effect control and ±100 the full control effect
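Human kidney-isoform GLS in 45 mM KH2PO4 pH 8.2, 0.02% Tween-20, with compound, started with 1mM L-Glutamine (added stock). Glutamate oxidase/HRP/Amplex red coupled fluorescence read at start and after 30 min at RT.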
BAZ2B block – blocks human BAZ2B. Q9UIF8. AlphaScreen BAZ2B-H3K14Ac peptide displacement. Potency, µM (highest dose often 114 µM), without a hit: at the highest dose activity change, negative = inhibition, hits mostly inhibitors. actives 4.4% (n = 360,000). AID 504333; further: on the % scale 0 is the no-effect control and ±100 the full control effect; nearly all actives have a fitted effect of over 60% in size
Target sequence (Q9UIF8 whole entry, looked up): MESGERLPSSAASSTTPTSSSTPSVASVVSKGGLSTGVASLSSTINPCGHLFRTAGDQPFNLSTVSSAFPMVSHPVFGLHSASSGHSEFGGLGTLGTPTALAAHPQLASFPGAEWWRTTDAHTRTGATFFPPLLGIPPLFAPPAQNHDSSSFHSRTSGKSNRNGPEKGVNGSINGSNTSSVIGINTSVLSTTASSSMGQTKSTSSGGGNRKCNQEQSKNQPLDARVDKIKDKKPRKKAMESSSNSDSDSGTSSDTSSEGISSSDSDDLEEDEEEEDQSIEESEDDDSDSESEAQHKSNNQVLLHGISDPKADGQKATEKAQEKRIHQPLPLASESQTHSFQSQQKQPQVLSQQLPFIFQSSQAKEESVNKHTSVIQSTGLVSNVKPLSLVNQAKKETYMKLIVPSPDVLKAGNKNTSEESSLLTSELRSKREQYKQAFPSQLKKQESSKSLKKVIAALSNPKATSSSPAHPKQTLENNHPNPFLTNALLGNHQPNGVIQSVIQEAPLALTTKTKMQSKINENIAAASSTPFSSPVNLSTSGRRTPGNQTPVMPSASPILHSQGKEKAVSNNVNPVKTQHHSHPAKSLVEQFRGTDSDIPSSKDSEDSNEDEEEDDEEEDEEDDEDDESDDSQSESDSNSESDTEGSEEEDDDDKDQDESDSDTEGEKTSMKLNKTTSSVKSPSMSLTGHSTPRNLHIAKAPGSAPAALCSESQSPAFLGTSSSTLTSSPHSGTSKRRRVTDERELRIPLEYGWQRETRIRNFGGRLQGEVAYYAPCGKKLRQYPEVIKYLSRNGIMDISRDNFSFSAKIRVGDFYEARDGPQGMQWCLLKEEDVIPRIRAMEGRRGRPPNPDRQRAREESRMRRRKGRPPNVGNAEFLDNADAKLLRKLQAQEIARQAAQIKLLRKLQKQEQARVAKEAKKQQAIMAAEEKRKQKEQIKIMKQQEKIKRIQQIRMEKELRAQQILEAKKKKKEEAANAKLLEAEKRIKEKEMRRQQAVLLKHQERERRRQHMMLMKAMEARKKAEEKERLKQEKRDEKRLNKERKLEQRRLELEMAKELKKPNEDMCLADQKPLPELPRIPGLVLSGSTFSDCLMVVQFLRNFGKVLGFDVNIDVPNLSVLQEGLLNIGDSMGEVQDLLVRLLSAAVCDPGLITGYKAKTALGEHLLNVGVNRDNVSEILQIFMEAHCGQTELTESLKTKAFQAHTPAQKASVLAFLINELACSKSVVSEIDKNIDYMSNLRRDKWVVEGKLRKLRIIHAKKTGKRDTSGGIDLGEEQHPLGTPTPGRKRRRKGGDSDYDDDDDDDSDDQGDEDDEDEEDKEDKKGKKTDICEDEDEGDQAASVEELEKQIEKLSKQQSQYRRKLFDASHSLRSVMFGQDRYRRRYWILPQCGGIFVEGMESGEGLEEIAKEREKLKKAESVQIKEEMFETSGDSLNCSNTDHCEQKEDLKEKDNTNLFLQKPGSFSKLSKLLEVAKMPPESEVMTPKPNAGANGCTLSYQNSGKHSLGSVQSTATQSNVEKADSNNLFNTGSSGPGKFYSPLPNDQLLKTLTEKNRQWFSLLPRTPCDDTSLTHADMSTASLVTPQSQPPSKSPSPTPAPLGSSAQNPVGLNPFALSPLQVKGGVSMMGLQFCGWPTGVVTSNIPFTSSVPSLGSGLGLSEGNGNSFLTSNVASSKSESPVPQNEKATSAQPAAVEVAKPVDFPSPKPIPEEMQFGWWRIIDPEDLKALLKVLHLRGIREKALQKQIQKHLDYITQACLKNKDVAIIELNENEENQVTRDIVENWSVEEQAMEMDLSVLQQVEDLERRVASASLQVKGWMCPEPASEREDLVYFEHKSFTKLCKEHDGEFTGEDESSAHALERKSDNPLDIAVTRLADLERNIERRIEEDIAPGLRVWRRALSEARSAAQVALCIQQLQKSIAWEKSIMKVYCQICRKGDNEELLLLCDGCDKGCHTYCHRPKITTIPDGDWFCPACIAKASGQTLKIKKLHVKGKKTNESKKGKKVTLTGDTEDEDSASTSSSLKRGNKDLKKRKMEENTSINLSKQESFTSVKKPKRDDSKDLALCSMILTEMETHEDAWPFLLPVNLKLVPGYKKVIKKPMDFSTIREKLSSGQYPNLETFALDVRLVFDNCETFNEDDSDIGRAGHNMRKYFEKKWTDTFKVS
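In this displacement format the biotinylated H3(5-23) peptide acetylated at Lys14 serves as ligand at 50 nM, with BAZ2B at 50 nM in PBS pH 7.4 containing 0.01% Tween-20. Donor and acceptor beads are 10 ug/mL final.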
G9a inh – inhibitors of human histone lysine methyltransferase G9a. G9a H3K9 monomethylation, AlphaScreen, 2 h. actives 8.8% (n = 350,000). Potency, µM (series often up to 102 µM), for the others: at the top dose activity, negative = inhibition, usual class: inhibitors; further: on the % scale 0 is the no-effect control and ±100 the full control effect; nearly all actives have a fitted effect of over 75% in size
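Readings reflect AlphaScreen signal from monomethyl-H3K9 antibody detection. HMT at 20 nM; substrate b-H3K9 500 nM; cofactor SAM 20 uM; 2 h RT reaction; compounds tested as titrations in qHTS with 15 min preincubation.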
* hit, by the source's call; [ ] = another dose, or the depositor's remark. The call rests on the fitted dose curve; in most records, active means well fitted curve in the direction sought with a large enough effect; inconclusive means small, poorly fitted or top-dose-only effect, or another doubt; inactive means no such curve, though single readings can be large; an effect the other way counts as inactive or inconclusive. Potency means the concentration at half of the fitted maximal effect.

Results for O=c1oc2ccccc2nc1/C=C(O)/C=C\c1ccccc1 ?
L3MBTL1 block: -9%; HP1b chromo inh: 24%; JMJD2A Tudor: -21%; GLS inhibitor: 17%; BAZ2B block: inconclusive; G9a inh: 56µM*

What do the screens show for `O=C(Cn1cnc2onc(-c3ccc(F)cc3)c2c1=O)N1CCN(c2ccc(F)cc2)CC1`?
HP1b chromo inh: 21%; JMJD2A Tudor: -24%; GLS inhibitor: 5%; BAZ2B block: -2%[57.1 µM]; G9a inh: -32%[59 µM]

What do the screens show for `Cc1onc(-c2c(F)cccc2Cl)c1C(=O)N[C@@H]1C(=O)N2C(C(=O)O)C(C)(C)S[C@H]12` (stereo not given in full)?
L3MBTL1 block: 8%; HP1b chromo inh: 21%; JMJD2A Tudor: -13%; GLS inhibitor: 11µM*; BAZ2B block: 8%; G9a inh: inconclusive

How did CCCC(=O)Nc1nc2c(ncn2[C@@H]2O[C@H]3COP(=O)(O)O[C@@H]3[C@@H]2OC(=O)CCC)c(=O)[nH]1 do in these assays?
G9a inh: 25%[59 µM]

How did C/C(=N/NC(=O)c1ccc(C(C)(C)C)cc1)c1ccccn1 do in these assays?
HP1b chromo inh: 20%; JMJD2A Tudor: 45µM*; GLS inhibitor: 0%

What do the screens show for `Cn1c2c(c(=O)n(C)c1=O)C(c1ccccc1Cl)C(C#N)=C(N)O2` (stereo not given)?
HP1b chromo inh: 61%; JMJD2A Tudor: 2%; GLS inhibitor: -2%; BAZ2B block: -23%; G9a inh: 25µM*

What do the screens show for `CCN(CC)S(=O)(=O)c1ccc(C(=O)NCCSc2c[nH]c3ccccc23)cc1`?
L3MBTL1 block: -8%; HP1b chromo inh: 24%; JMJD2A Tudor: -25%; GLS inhibitor: -3%; BAZ2B block: -34%; G9a inh: inconclusive

How did O=C(O)CC1Sc2nc3ccccc3n2C1=O (stereo not given) do in these assays?
HP1b chromo inh: 29%; JMJD2A Tudor: -23%; GLS inhibitor: 10%; BAZ2B block: 1%; G9a inh: 45µM*

How did COc1ccc(/C=C2\SC(=O)N(CCC(=O)Nc3ccccc3)C2=O)cc1OC do in these assays?
L3MBTL1 block: 10%; HP1b chromo inh: 20%; JMJD2A Tudor: -10%; GLS inhibitor: 2%; BAZ2B block: 4%; G9a inh: inconclusive

How did COc1ccccc1OC(C)C(=O)Nc1ccc(-c2nc3ccccc3s2)cc1 (stereo not given) do in these assays?
HP1b chromo inh: 50%; JMJD2A Tudor: -7%; GLS inhibitor: -4%; BAZ2B block: -21%; G9a inh: 0%[59 µM]

How did Cc1cccc(NC(=O)c2sc3nc(N)c(C#N)cc3c2N)c1 do in these assays?
L3MBTL1 block: -4%; HP1b chromo inh: 12%; JMJD2A Tudor: 35µM*; GLS inhibitor: 17%; BAZ2B block: -10%; G9a inh: 10µM*

How did Cc1ccc(-n2nc(C)c3c2NC2=C(C(=O)CC(C)(C)C2)C3c2ccccc2OCC(=O)O)cc1 (stereo not given) do in these assays?
L3MBTL1 block: -11%; HP1b chromo inh: -6%; JMJD2A Tudor: 56µM*; GLS inhibitor: inconclusive; G9a inh: inconclusive

Results for CCOC(=O)C1CCN(Cc2ccc(F)c(F)c2)CC1 ?
HP1b chromo inh: inconclusive; JMJD2A Tudor: 5.6µM*; GLS inhibitor: 0%; BAZ2B block: inconclusive; G9a inh: 28µM*

What do the screens show for `COc1ccc(NC(=S)N(CCc2c(C)[nH]c3ccc(C)cc23)Cc2cccnc2)cc1`?
L3MBTL1 block: -6%; HP1b chromo inh: -22%; JMJD2A Tudor: 50µM*; GLS inhibitor: 3%; BAZ2B block: 35µM*; G9a inh: 50µM*

Results for COc1ccc(C(=O)N2CCN(c3nc(C4CC4)nc4sc(C)c(C)c34)CC2)cc1 ?
HP1b chromo inh: -20%; JMJD2A Tudor: inconclusive; GLS inhibitor: 2%; BAZ2B block: inconclusive; G9a inh: 40µM*

Screens from PubChem BioAssay.
